Experimental data: ChEMBL document CHEMBL3433997, “St. Jude Leishmania screening dataset” (2016)

Experiments:
Assay type in all cases: functional
[1] = biological target: Solute carrier family 2, facilitated glucose transporter member 1 (Homo sapiens) (UniProt P11166); experiment: ST_JUDE_LEISH: Cytotoxicity at 2uM final concentration against transgenic Leishmania Mexicana promastigotes LmGLUT1 that are glucose transport deficient and complemented with the human glucose transporter GLUT1. Activity is measured by DNA content using SYBR green in vitro
Solute carrier family 2, facilitated glucose transporter member 1 (Homo sapiens), sequence (P11166 whole entry): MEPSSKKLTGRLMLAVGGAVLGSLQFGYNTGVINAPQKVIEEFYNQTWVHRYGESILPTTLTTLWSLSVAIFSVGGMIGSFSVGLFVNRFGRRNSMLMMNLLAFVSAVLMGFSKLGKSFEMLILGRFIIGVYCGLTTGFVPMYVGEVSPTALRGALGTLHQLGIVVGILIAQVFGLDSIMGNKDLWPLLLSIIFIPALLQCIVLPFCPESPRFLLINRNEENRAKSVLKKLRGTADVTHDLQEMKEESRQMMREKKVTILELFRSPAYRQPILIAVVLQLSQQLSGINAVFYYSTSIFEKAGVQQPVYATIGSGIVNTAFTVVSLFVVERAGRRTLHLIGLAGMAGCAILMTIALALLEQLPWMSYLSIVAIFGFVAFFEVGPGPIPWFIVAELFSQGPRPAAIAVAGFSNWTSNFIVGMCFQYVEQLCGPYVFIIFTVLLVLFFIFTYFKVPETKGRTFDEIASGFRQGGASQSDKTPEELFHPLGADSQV

[2] = biological target: Hexose transporter 1 (Plasmodium falciparum) (UniProt O97467); experiment: ST_JUDE_LEISH: Cytotoxicity at 2uM final concentration against transgenic Leishmania Mexicana promastigotes LmPfHT that are glucose transport deficient and complemented with the Plasmodium falciparum hexose transporter. Activity is measured by DNA content using SYBR green in vitro
[3] = biological target: Glucose transporter (Leishmania mexicana) (UniProt O61059); experiment: ST_JUDE_LEISH: Cytotoxicity at 2uM final concentration against transgenic Leishmania Mexicana promastigotes LmGT2 that are glucose transport deficient and complemented with the L. Mexicana glucose transporter 2. Activity is measured by DNA content using SYBR green in vitro

Row | Structure (SMILES) | inhibition [1] [%] | inhibition [2] [%] | inhibition [3] [%]
1 | Cc1cc(N)c2cc(NC(=O)CCC(=O)Nc3ccc4nc(C)cc(N)c4c3)ccc2n1 | 5.9 | 6.01 | 8.34
2 | Cc1cc(C(=O)NCc2ccc(-c3c(C)noc3C)cc2)n(-c2ccc(Cl)cc2)n1 | 8.7 | 7.89 | 2.6
3 | COc1ccc(Nc2nccc(N3CCC(NS(=O)(=O)c4ccc(NC(C)=O)cc4)C3)n2)cc1 (stereo unspecified) | 2.99 | 2.85 | 3.38
4 | CC(C)N1CCN(C(CN2CCN(CCCOc3cccc(F)c3)CC2)c2ccc(F)cc2)CC1 (stereo unspecified) | -2.25 | -0.57 | -1.78
5 | Fc1c(CNCC2CCN(CC3CCCCC3)CC2)cccc1C(F)(F)F | 4.53 | 3.93 | 5
6 | CCc1nnc2sc(-c3cccc(NC(=O)c4ccc(OC)c(Cl)c4)c3)nn12 | 1.05 | 2.45 | 3.88
7 | CC(C)C1C(=O)N(S(C)(=O)=O)C2CCN(C(=O)c3ccc(CN4CCCCC4)c([N+](=O)[O-])c3)C12 (stereo unspecified) | 3.87 | 4.49 | -1.4
8 | CCCN1CCN(c2ccccc2NS(=O)(=O)c2ccc(C(=O)Nc3ccc(Cl)cc3)cc2)CC1 | 2.67 | 3.32 | -1.54
9 | COc1ccc(Nc2cc(C)c3cc(NC(=O)c4ccncc4)ccc3n2)cc1 | 0.86 | 2.43 | 0.74
10 | Cc1cccc(NC(=O)Nc2cccc(-c3ccc(-c4nc5cc(C(F)(F)F)ccc5[nH]4)cc3)c2)c1 | 5.86 | 2.01 | 1.66
11 | Cc1cccc(CNc2nc(C)cc(N[C@@H](Cc3ccccc3)C(=O)NC3CCCC3)n2)c1 | 16.1 | 12.4 | 7.72
12 | O=C(Nc1cccc(-c2ccc(-c3nc4ccccc4[nH]3)cc2)c1)c1cccnc1 | 6.47 | 0.4 | -0.92
13 | Cc1ccc(C)c2sc(N(CCCn3ccnc3)C(=O)c3ccco3)nc12 | 4.42 | 5.62 | 5.23
14 | COc1cc2nc(NCc3nc4ccccc4[nH]3)nc(N)c2cc1OC | 11 | 11.9 | 10.3
15 | Cc1ccc(CNC(=O)[C@H](CC(C)C)Nc2cc(C)nc(NCC3CCCCC3)n2)cc1 | 11.2 | 9.15 | 9.26
16 | CC1CN(S(=O)(=O)c2ccc(NC(=O)c3cc(-c4ccccc4O)n[nH]3)cc2)CC(C)O1 (stereo unspecified) | 4.88 | 5.64 | 4.67

Row | Structure (SMILES) | inhibition [1] [%] | inhibition [2] [%] | inhibition [3] [%]
17 | Cc1cccc2nc(-c3ccc(-c4ccc(CN5CCN(C6CCN(C)CC6)CC5)cc4)cc3)[nH]c12 | 1.22 | 1.31 | -0.53
18 | N#CC(c1ccc(Br)cc1)c1ccc2c(C(F)(F)F)cc(C(F)(F)F)nc2n1 (stereo unspecified) | 4.94 | 4.44 | 0.48
19 | CN(C)C(=O)c1ccc(CN(Cc2ccc(OC(C)(C)C)cc2)Cc2ccc3c(c2)OCCO3)cc1 | 0.59 | 2.04 | 0.26
20 | O=C(Nc1ccc(Cl)c(Cl)c1)Nc1ccc(F)c([N+](=O)[O-])c1 | -2.06 | 0.4 | -2.36
21 | O=S(=O)(Nc1ccc2nccc(N3CCNCC3)c2c1)c1ccc(-c2ccccc2)cc1 | 0.86 | 1.12 | 0.59
22 | C[C@@H](N/C(=N\c1ccccc1Cl)Nc1ccc(C#N)cc1O)c1ccc(Br)cc1 | 6.22 | 5.06 | 3.66
23 | Cc1c(S(=O)(=O)Nc2ccc3nccc(N4CC(C)NC(C)C4)c3c2)sc2ccc(Cl)cc12 (stereo unspecified) | 5.22 | 6.03 | 3.81
24 | CO/C(=C\C=C\c1cc2cc(Cl)c(Cl)cc2[nH]1)C(=O)NCCCN1CCN(c2cccc(OCC(=O)Nc3cccc(C(=O)c4ccccc4)c3)c2)CC1 | 4.84 | 2.82 | 2.69
25 | Cc1nc(C)c(-c2ccc(S(=O)(=O)c3ccc(Cl)cc3)cc2)c(O)c1Br | 4.93 | 4.53 | 4.12
26 | CCC(NCc1ccc(-c2cncc(C(=O)NCC(C)C)c2)cc1)c1ccccc1 (stereo unspecified) | 7.89 | 7.18 | 8.76
27 | O=C(NC(NC(=S)Nc1ccc([N+](=O)[O-])cc1)C(Cl)(Cl)Cl)c1cccc(Cl)c1 (stereo unspecified) | -0.29 | -1.54 | -0.06
28 | COc1ccc(NC(=O)[C@H](CC(C)C)Nc2cc(C)nc(NCC3CCCCC3)n2)cc1 | 3.07 | 2.78 | 0.83
29 | Oc1c(Br)cc2oc3c(c2c1CNCc1ccccc1)CCCC3 | -0.72 | -0.92 | -0.81
30 | O=c1nc(C=Cc2ccc(Br)cc2)oc2ccccc12 | 3.24 | 2.44 | 3.63
31 | CC(C)CN1CCCN(Cc2cccc(NC(=O)c3cc4ccccc4s3)c2)CC1 | -0.04 | -0.28 | -5.16
32 | CC(C)NCc1ccc(-c2ccc(CN3CCCC(c4ccccc4)C3)cc2)c(C(=O)NC2Cc3ccccc3C2)c1 (stereo unspecified) | 16.8 | 17.4 | 11
